High-throughput results: PubChem BioAssay, several laboratories
CYP2C9 inh = inhibitors of human CYP2C9. P11712. CYP2C9 Supersomes, luciferin-H conversion, luminescence. inhibition, % at 5 µM. 96,000 tested, 20% active. AID 777;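 active = blocking of liver enzyme CYP2C9 beyond about 50% at 5 µM, limit read from the data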
CYP2C9 act = CYP2C9 (human) activation. AID 1024. 96,000 tested, 1.4% active. activation factor at 5 µM. recombinant CYP2C9, luciferin-H conversion, luminescence; active compounds read high; factor 1 = untreated enzyme, 0 = blocked. P11712;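 active = activation factor of 2 or more for CYP2C9 at a 5 µM dose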;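 also: 0 = sulfaphenazole-blocked wells and 1 = vehicle-only wells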
CYP2C19 activ = cytochrome P450 2C19 (human) activation. AID 1025. recombinant CYP2C19, luciferin-H EGE luminescence; active compounds read high; 0 = fully inhibited enzyme, 1 = untreated enzyme. 96,000 tested, under 10 active. activation factor at 5 µM;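 active = activation factor of at least 2 at 5 µM in the primary screen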;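 also: 0 = wells with 2.5 mM tranylcypromine and 1 = vehicle-only wells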
Target sequence (P33261 whole entry, looked up): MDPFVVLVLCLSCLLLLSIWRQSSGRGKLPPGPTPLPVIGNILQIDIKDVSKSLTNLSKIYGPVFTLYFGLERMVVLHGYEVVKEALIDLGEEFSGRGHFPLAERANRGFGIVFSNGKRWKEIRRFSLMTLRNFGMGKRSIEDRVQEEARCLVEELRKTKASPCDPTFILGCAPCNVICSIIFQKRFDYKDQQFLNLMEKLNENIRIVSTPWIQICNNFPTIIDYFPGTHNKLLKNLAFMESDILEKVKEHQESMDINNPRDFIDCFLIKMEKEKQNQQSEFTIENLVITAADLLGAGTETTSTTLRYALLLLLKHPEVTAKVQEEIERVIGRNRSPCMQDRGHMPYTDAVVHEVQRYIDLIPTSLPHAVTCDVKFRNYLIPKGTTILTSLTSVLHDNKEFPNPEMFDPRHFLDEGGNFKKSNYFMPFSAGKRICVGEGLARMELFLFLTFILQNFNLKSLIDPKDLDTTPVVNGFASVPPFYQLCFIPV
CYP2C19 inh = blocks human cytochrome P450 2C19 | 96,000 tested, 21% active | CYP2C19 Supersomes, luciferin-H EGE luminescence, 30 min | inhibition, % at 5 µM | P33261 | AID 778;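 active = CYP2C19 inhibition above a set limit at 5 µM in the primary screen, cut at about 50% in these data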;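 also: plate controls were negative control wells for no effect and 2.5 mM tranylcypromine positive control for full effect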
Cav3 T inh = inhibitors of human Cav3.2 T-type calcium channel; O95180; Cav3.2-expressing cells, Fluo-4 calcium fluorescence FDSS; active compounds read low; B-score at 10 µM; 100,000 tested, 4% active; AID 449739;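 active = single-dose well whose peak fluorescence ratio is a statistical outlier from its plate by either plate-standardised score or position-corrected B-score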
An asterisk follows results filed as active; x = no result given. Shown are actives, neighbours in structure and some others; about 27% of the full set was active somewhere.

SMILES	CYP2C9 inh	CYP2C9 act	CYP2C19 activ	CYP2C19 inh	Cav3 T inh
O=C1CSC(c2ccncc2)N1Cc1ccco1 (centres undefined)	22	0.8	0.8	18	0.49
CN(CC(=O)Nc1ccc(C#N)cc1)Cc1ccc(Cl)c(Cl)c1	45	0.5	0.6	39	-6.6*
Nc1c(C(=O)NCc2ccco2)c2nc3ccccc3nc2n1CCc1ccccc1F	52*	0.5	0.6	38	x
COc1cccc(C2=NOC(C(=O)NC(C)(C)C)C2)c1 (centres undefined)	-3	1	0.7	28	1.1
O=C(NCc1ccc(Cl)cc1)c1cccnc1	8	0.9	0.3	66*	1.2
O=[N+]([O-])c1cc(S(=O)(=O)Nc2ccccc2)ccc1-n1nnc2ccccc21	72*	0.3	0.5	51*	-6.3*
CC(C)Oc1ccc(Cc2c(O)nc(NCCCN(C)C)[nH]c2=O)cc1	x	x	x	x	0.9
Cc1[nH]c2ccccc2c1C(=O)Cn1c(=O)oc2ccccc21	58*	0.4	0.4	62*	0.033
C/C=C/C=[N+](\[O-])C(C)/C(=N/O)c1ccc(F)cc1 (centres undefined)	-1	1	1	-1	-0.23
CCCc1cc(C(=O)N(C2CCCCC2)C2CCCCC2)no1	81*	0.2	0.4	64*	-2.3
O=C(Nc1cccc(Cl)c1)c1ccc2c(=O)n3c(nc2c1)CCCCC3	63*	0.4	0.7	26	-5.7*
COC(=O)c1ccccc1NC(=O)CSc1nnc(CNS(=O)(=O)c2ccc(C)cc2)n1C	94*	0.1	0.5	52*	1.1
O=C(O)CN1C(=O)Nc2ccc(Br)cc2C1c1ccccc1 (centres undefined)	11	0.9	0.9	10	0.013
COc1ccc(OC)c(N(CC(N)=O)S(=O)(=O)c2ccc(OC)c(OC)c2)c1	45	0.6	0.2	78*	-0.45
O=C(Nc1ccccc1)C1CCN(c2nccs2)CC1	30	0.7	0.2	85*	0.47
CC(=O)Nc1cccc(C(=O)OCc2ccc(C(=O)Oc3ccc(Cl)cc3)cc2)c1	6	0.9	0.9	7	0.34
COC(=O)c1c(C)oc2ccc(N(C(=O)c3ccncc3)S(=O)(=O)c3ccc(C)cc3)cc12	98*	0	0	100*	-3
CN1C[C@@H]2C(c3ccc(Cl)nc3)C3(c4ccccc4)CC2(C3)[C@H]1c1ccccc1 (some centres undefined)	x	x	x	x	-0.89
CC1CCCN(C(=S)NCCc2ccccc2)C1 (centres undefined)	19	0.8	0.6	42	0.64
CCOC(=O)Cc1csc(NC(=O)c2ccoc2C)n1	74*	0.3	0.1	93*	0.089
COc1ccc(-n2nnnc2-c2cnc(N3CCCC3)nc2C(F)(F)F)cc1	64*	0.4	0.1	88*	-3
Cc1cc(OCC(=O)N2CCOCC2)cc2oc(=O)c3ccccc3c12	x	x	x	x	-0.12
CCOc1ccc(CCNC(=O)C2CC(=O)N(C3CCCC3)C2)cc1OCC (centres undefined)	16	0.8	1	-4	-0.45
O=c1oc2c(CN3CCCCCC3)c(O)ccc2cc1-c1nc2ccccc2[nH]1	19	0.8	0.9	11	x
COc1ccc(NC(=O)C(C)N2c3cccc4cccc(c34)S2(=O)=O)cc1OC (centres undefined)	x	x	x	x	-1.8
SMILES	CYP2C9 inh	CYP2C9 act	CYP2C19 activ	CYP2C19 inh	Cav3 T inh
ONC(=Nc1ccc(Cl)cc1)c1ccc(Cl)cc1	55*	0.4	0.3	71*	x
O=C(c1c(F)cccc1F)N1CCN(c2cccc(C(F)(F)F)c2)CC1	80*	0.2	0.1	94*	-2.7
O=C(CN1CCN(c2ccc(F)cc2)CC1)c1ccc2c(c1)OCO2	31	0.7	0.7	33	x
O=C(COc1cccc2ccccc12)N1CCN(c2ccccn2)CC1	-125	2.3*	0	95*	-0.54
CC(C)NC(=O)c1ccccc1NC(=O)CN(c1ccc2c(c1)OCO2)S(C)(=O)=O	82*	0.2	0.5	45	-0.067
Nc1nc(SCc2ccc(Cl)cc2)[nH]c(=O)c1-c1ccccc1	x	x	x	x	-1.3
CN(C)CCCN1c2ccccc2Sc2ccccc21	x	x	x	x	-1.9
COc1ccc(C(=O)N2CCN(c3cccc(Cl)c3)CC2)cc1	x	x	x	x	-0.87
COC(=O)c1ccc(NC(=O)COc2ccc(C3C(C#N)=C(N)Oc4c3ccc3ccccc43)cc2OC)cc1 (centres undefined)	x	x	x	x	0.049
COc1cccc(NC(=O)CCc2nc(-c3ccccc3F)no2)c1	60*	0.4	0.7	26	-0.22
CCNC(=O)Cn1cc(C#N)c2ccccc21	x	x	x	x	1
COCCNC(=O)Cc1cn(C)c2ccccc12	-8	1.1	0.9	9	0.27
CCCc1cc2c(cc1NC(=O)c1ccc(Br)cc1)OCO2	11	0.9	0.1	87*	-0.33
O=C(Nc1ccc(-c2noc(-c3cccs3)n2)cc1)c1cccnc1	x	x	x	x	0.34
COc1ccccc1NC(=O)NS(=O)(=O)c1ccc(C)cc1	47	0.5	1	1	-0.29
Cc1ccnc2nc(C(=O)Nc3ccc4c(c3)OCO4)nn12	44	0.6	0.2	75*	0.23
Cc1nn2cc(-c3ccccc3)nc2[nH]c1=O	74*	0.3	0.9	5	-0.34
O=C(CCS(=O)(=O)c1cccs1)NC1CCCCCC1	-1	1	0.9	12	0.28
COc1cc(CN2CCN(S(=O)(=O)c3ccc(F)cc3)CC2)cc(OC)c1OC	47	0.5	0.2	84*	0.39
CCOC(=O)/C(C#N)=c1/s/c(=C2\C=Cc3ccccc3N2CC)c(=O)n1CC	42	0.6	0.4	58*	x
COc1cc(S(=O)(=O)NCc2ccc3c(c2)OCO3)ccc1Cl	30	0.7	0	100*	-1.3
CCN(CCCNC(=O)C1CCCN(S(=O)(=O)c2cnc[nH]2)C1)c1ccccc1 (centres undefined)	52*	0.5	0.2	78*	-1.4
CN(C)c1ccc(-c2ccncc2)cc1	50	0.5	0	98*	x
CCN(CC)S(=O)(=O)c1ccc(C(=O)OC2CCCCC2CN(C)C)cc1 (centres undefined)	50*	0.5	0.9	8	x
O=C(CNC(=O)c1ccc(Cl)cc1Cl)NCCCn1ccnc1	51*	0.5	0.3	69*	0.23
COc1ccccc1Nc1ncccc1C(=O)NCc1ccccc1	24	0.8	0.8	15	0.66
O=C1OCCC1Sc1nc(-c2ccccc2)cs1 (centres undefined)	-109	2.1*	0.1	87*	0.041
COc1ccc(S(=O)(=O)N2CCCCC2C(=O)O)cc1OC (centres undefined)	4	1	1	0	0.45
O=C(COc1ccccc1Cl)N1CCN(c2ncccn2)CC1	28	0.7	0.1	92*	0.73
